According to PubChem BioAssay:
Entries with a potency or affinity are not part of this list. Records with an inconclusive call do not appear. Activity calls are given as the source filed them.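 How the source made its calls, unless noted: active means a dose-response fit showing signal loss, with half-maximal concentration no higher than twice the top tested dose; inconclusive means flat fit between 30% and 70% signal loss, or poor fit; inactive means the rest.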

Columns and labels:
[1] = fungal growth arrest, C. neoformans – Alamar Blue, cherry-picks, dose response (AID 686998;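 active means falling signal with fitted half-maximal potency no higher than twice the top valid tested dose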)
[2] = C. neoformans lysis by adenylate kinase leakage – AK release luminescence, cherry-picks, dose response (AID 687000;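 active means fitted dose curve reaches 40% lysis signal rise at or below the highest valid concentration tested for that sample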;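 further: luminescent detection of adenylate kinase leaking from lysed yeast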)
[3] = viability loss in HepG2 hepatoma cells – cell-based, cherry-picks, set 2, cytotoxicity control, dose response (AID 687002)

Measured: outcome

CC(C)NC(=O)Nc1ccc2c(c1)CC(=O)N([C@@H](C)CO)C[C@@H](C)[C@@H](CN(C)Cc1ccc(Oc3ccccc3)cc1)O2
inactive: all assays above

O=C(C1CCOCC1)N1CC[C@@H]2[C@H]1c1cc(Br)ccc1N[C@@H]2CO
inactive: all assays above

CC=Cc1ccc2n(c1=O)C[C@H]1[C@H](CO)[C@@H](C(=O)N3CCc4ccccc4C3)N(C(=O)C3CC3)[C@@H]21 (mixture of isomers)
inactive: all assays above

CCNC(=O)Nc1ccc2c(c1)C(=O)N(C)[C@H]1CC[C@H](CC(=O)Nc3ccccc3F)O[C@@H]1CO2
inactive: all assays above

C[C@@H]1CN([C@H](C)CO)S(=O)(=O)c2ccc(C#Cc3ccc(F)cc3)cc2O[C@H]1CN(C)C(=O)NC1CCCC1
inactive: all assays above

CN1C(=O)c2cc(NC(=O)Nc3ccc(Cl)cc3)ccc2OC[C@H]2O[C@@H](CC(=O)NCCN3CCCCC3)CC[C@@H]21
inactive: all assays above

C[C@H]1CN([C@@H](C)CO)S(=O)(=O)c2ccc(C#Cc3ccccn3)cc2O[C@@H]1CN(C)Cc1ccccc1
inactive: all assays above

CS(=O)(=O)c1ccc(-c2cnc3c(NC=O)cc(-c4ccsc4)cn23)cc1
inactive: all assays above

COc1cccc(S(=O)(=O)Nc2ccc3c(c2)OC[C@H](C)NC[C@@H](C)[C@H](OC)CN(C)C3=O)c1
inactive: all assays above

C[C@H](CO)N1C[C@H](C)[C@@H](CN(C)Cc2ccncc2)Oc2ccc(NC(=O)CCC(F)(F)F)cc2C1=O
inactive: all assays above

C[C@@H]1CN([C@@H](C)CO)C(=O)c2cc(NC(=O)Nc3cccc4ccccc34)ccc2O[C@@H]1CN(C)C(=O)Nc1ccccc1
inactive: all assays above

O=C1CCC(C(=O)Nc2cccc(C(F)(F)F)c2)N1 (stereo not drawn)
inactive: all assays above

CCC(=O)N(C)C[C@H]1Oc2cc(-c3ccccc3)ccc2S(=O)(=O)N([C@H](C)CO)C[C@H]1C
inactive: all assays above

C[C@H]1CN([C@@H](C)CO)C(=O)Cc2cc(NC(=O)CCCCCC(=O)Nc3ccccc3N)ccc2O[C@H]1CN(C)Cc1ccc2c(c1)OCO2
inactive: all assays above

CO[C@H]1CN(C)C(=O)c2cc(NS(=O)(=O)CC(F)(F)F)ccc2OC[C@@H](C)N(Cc2cccnc2)C[C@@H]1C
inactive: all assays above

C[C@@H]1CN([C@@H](C)CO)S(=O)(=O)c2ccc(-c3ccccc3)cc2O[C@H]1CN(C)C(=O)C1CCCCC1
inactive: all assays above

COc1ccc(C#Cc2ccc3c(c2)O[C@@H](CN(C)C(C)=O)[C@@H](C)CN([C@H](C)CO)S3(=O)=O)cc1
inactive: all assays above

COc1ccccc1C(=O)Nc1ccc2c(c1)OC[C@H](C)N(C(C)=O)C[C@H](C)[C@H](OC)CN(C)C2=O
inactive: all assays above

C[C@@H]1CCCCO[C@H](CN(C)Cc2ccc3c(c2)OCO3)[C@H](C)CN([C@H](C)CO)C(=O)c2cc(NC(=O)Nc3cccc4ccccc34)ccc2O1
inactive: all assays above

O=C(Nc1ccccc1)N1CCCCN2[C@H](CO)[C@@H](c3ccc(C#CC4CC4)cc3)[C@@H]2C1
inactive: all assays above

C[C@@H]1CN([C@@H](C)CO)C(=O)c2cccc(NS(C)(=O)=O)c2O[C@@H]1CN(C)C(=O)Nc1ccc2c(c1)OCO2
inactive: all assays above

CC(C)NC(=O)Nc1ccc2c(c1)CC(=O)N([C@H](C)CO)C[C@H](C)[C@H](CN(C)S(=O)(=O)c1ccc(Cl)cc1)O2
inactive: all assays above

C[C@@H]1CN([C@@H](C)CO)C(=O)CCCn2nncc2CO[C@@H]1CN(C)Cc1cccc(C(F)(F)F)c1
inactive: all assays above

C[C@@H]1CN([C@@H](C)CO)C(=O)Cc2cc(NC(=O)Nc3cccc4ccccc34)ccc2O[C@@H]1CN(C)S(=O)(=O)c1cccs1
inactive: all assays above

CC1CCCCN1C(=O)CSc1nc(C2CC2)nc2c1cnn2-c1ccccc1 (stereo not drawn)
inactive: all assays above

COc1ccccc1CN1CC[C@H]2[C@H](CO)Nc3ccc(C#Cc4ccccc4)cc3[C@H]21
inactive: all assays above

O=C(CN1CCOCC1)N1CC[C@@H]2[C@@H](CO)Nc3ccc(-c4ccccc4F)cc3[C@@H]21
inactive: all assays above

C[C@@H](NC(=O)C[C@@H]1CC[C@@H]2[C@H](COC[C@H](O)CN2Cc2cc(F)ccc2F)O1)c1ccccc1
inactive: all assays above

C[C@H]1CN([C@@H](C)CO)S(=O)(=O)c2ccc(C#Cc3cccc(F)c3)cc2O[C@@H]1CN(C)C(=O)NC1CCCCC1
inactive: all assays above

COc1ccccc1C(=O)Nc1ccc2c(c1)C(=O)N(C)C[C@H](OC)[C@@H](C)CN(CC1CC1)[C@@H](C)CO2
inactive: all assays above

CO[C@@H](CN(C)Cc1cc(F)ccc1F)[C@@H](C)CN([C@H](C)CO)S(=O)(=O)c1ccc(F)cc1
inactive: all assays above

C[C@H](CO)N1C[C@H](C)[C@H](CN(C)Cc2ccccc2)Oc2cc(C#Cc3ccccn3)ccc2S1(=O)=O
inactive: all assays above

COc1ccc(C(=O)NC(=S)Nc2cccc(Cl)c2N2CCOCC2)cc1[N+](=O)[O-]
inactive: all assays above

CNC(=O)C[C@H]1CC[C@H]2[C@@H](COc3ccc(NC(=O)Nc4cccc(C#N)c4)cc3C(=O)N2C)O1
inactive: all assays above

C[C@H]1CCCCO[C@H](CN(C)C(=O)Nc2ccc(F)cc2)[C@@H](C)CN([C@@H](C)CO)C(=O)c2cc(NS(=O)(=O)c3ccc(Cl)cc3)ccc2O1
inactive: all assays above

N#Cc1ccc(-c2ccc3c(c2)[C@H]2[C@H](CCN2C(=O)Cc2ccccc2)[C@@H](CO)N3)cc1
inactive: all assays above

C[C@@H]1CN([C@H](C)CO)C(=O)c2cccc(NC(=O)Nc3ccccc3)c2O[C@@H]1CN(C)Cc1ccc(Cl)c(Cl)c1
inactive: all assays above

C[C@@H]1CN([C@@H](C)CO)S(=O)(=O)c2ccc(C#CC3CC3)cc2O[C@H]1CN(C)CC1CCOCC1
inactive: all assays above

CNC(=O)CN(c1ccc(C)cc1)S(=O)(=O)c1ccccc1
inactive: all assays above

CC(C)CC#Cc1ccc2c(c1)O[C@@H](CN(C)C(=O)C1CCC1)[C@@H](C)CN([C@H](C)CO)S2(=O)=O
inactive: all assays above

Cc1cc(C)c(NC(=O)C2CCC(=O)N2)c(C)c1 (stereo not drawn)
inactive: all assays above

COCCNC(=O)C[C@H]1C=C[C@@H](NS(=O)(=O)c2ccc(C)cc2)[C@H](CO)O1
inactive: all assays above

COc1cccc(C#Cc2cnc3c(c2)C(=O)N([C@H](C)CO)C[C@@H](C)[C@@H](CN(C)C(=O)C2CCOCC2)O3)c1
inactive: all assays above

Cc1cc(C(=O)Nc2ccc3c(c2)C(=O)N(C)[C@@H]2CC[C@@H](CC(=O)N[C@@H](C)c4ccccc4)O[C@@H]2CO3)no1
inactive: all assays above

Cc1cccc(C)c1NC(=O)C(CCc1ccccc1)N1CCC(c2ccccc2)CC1 (stereo not drawn)
inactive: all assays above

COc1ccc(S(=O)(=O)Nc2ccc3c(c2)C(=O)N([C@H](C)CO)C[C@@H](C)[C@@H](CN(C)C(=O)Nc2ccccc2)O3)cc1
inactive: all assays above

C[C@@H]1CN([C@H](C)CO)C(=O)c2c(c3ccccc3n2C)-c2ccccc2CO[C@H]1CN(C)S(=O)(=O)c1ccc(Cl)cc1
inactive: all assays above

O=C(Nc1cccc(F)c1)N[C@H]1CC[C@H](CCNS(=O)(=O)c2cccc(Cl)c2)O[C@@H]1CO
inactive: all assays above

CC(C)NC(=O)Nc1ccc2c(c1)C(=O)N([C@@H](C)CO)C[C@H](C)[C@@H](CN(C)Cc1ccc3c(c1)OCO3)OCCCC[C@@H](C)O2
inactive: all assays above

CO[C@H]1CN(C)C(=O)c2cc(NS(=O)(=O)c3ccc(C)cc3)ccc2OC[C@@H](C)N(C(=O)NC(C)C)C[C@@H]1C
inactive: all assays above

COc1cccc(S(=O)(=O)Nc2ccc3c(c2)[C@@H]2C[C@@H](CC(=O)NCc4cccc(F)c4)O[C@H](CO)[C@@H]2O3)c1
inactive: all assays above

CC(C)NC(=O)Nc1ccc2c(c1)CC(=O)N([C@H](C)CO)C[C@@H](C)[C@H](CN(C)Cc1ccc3c(c1)OCO3)O2
inactive: all assays above

CC(C)NC(=O)Nc1ccc2c(c1)C(=O)N([C@H](C)CO)C[C@@H](C)[C@H](CN(C)C(=O)Nc1ccccc1)OCCCC[C@@H](C)O2
inactive: all assays above

C[C@H](CO)N1C[C@H](C)[C@H](CN(C)CC2CCCCC2)Oc2ccc(NC(=O)Nc3ccc4c(c3)OCO4)cc2C1=O
inactive: all assays above

O=C(C[C@@H]1C=C[C@@H](NC(=O)C2CCC2)[C@H](CO)O1)NC1CCC1
inactive: all assays above

CN1C(=O)c2cc(NC(=O)NC3CCCC3)ccc2OC[C@H]2O[C@@H](CC(=O)NC3CCC3)CC[C@@H]21
inactive: all assays above

COc1ccc(-n2cc(CNCCc3nc(C)cc(C)n3)c(-c3ccccc3Cl)n2)cc1
inactive: all assays above

C[C@@H]1CN([C@@H](C)CO)C(=O)c2c(c3ccccc3n2C)-c2ccccc2CO[C@@H]1CN(C)S(=O)(=O)c1ccc(Cl)cc1
inactive: all assays above

Cc1noc(C)c1NC(=O)Nc1ccc2c(c1)C(=O)N(C)[C@@H]1CC[C@H](CC(=O)N[C@H]3CCN(Cc4ccccc4)C3)O[C@@H]1CO2
inactive: all assays above

CCCNC(=O)N(C)C[C@@H]1Oc2ncc(C#CC3CCCCC3)cc2C(=O)N([C@H](C)CO)C[C@@H]1C
inactive: all assays above

CCOc1ccc(C(=O)NC(=S)Nc2ccccc2N2CCC(C)CC2)cc1[N+](=O)[O-]
inactive: all assays above

Cc1cccc(C)c1NC(=O)C(CCc1ccccc1)N1CCN(CCN(C)C)CC1 (stereo not drawn)
inactive: all assays above

COc1ccc(N(CC(=O)NCCSCc2ccc(C)cc2)S(=O)(=O)c2ccccc2)cc1
inactive: all assays above

O=C(Nc1cccc(F)c1)N[C@H]1CC[C@@H](CCNS(=O)(=O)c2cccc(Cl)c2)O[C@@H]1CO
inactive: all assays above

CCCC#Cc1ccc2c(c1)O[C@H](CN(C)CCC)[C@H](C)CN([C@@H](C)CO)S2(=O)=O
inactive: all assays above

C[C@@H]1CN([C@H](C)CO)C(=O)c2cc(NC(=O)Nc3cccc4ccccc34)ccc2O[C@H]1CN(C)C(=O)Nc1ccc(C(F)(F)F)cc1
inactive: all assays above

C[C@@H]1CN([C@@H](C)CO)C(=O)c2cc(NS(=O)(=O)c3ccc(F)cc3)ccc2O[C@@H](C)CCCCO[C@H]1CN(C)S(=O)(=O)c1ccc(F)cc1
inactive: all assays above

Cc1cccc(-c2ccc([C@@H]3[C@H]4CN(C(=O)c5ccc6c(c5)OCO6)CCCCN4[C@H]3CO)cc2)c1
inactive: all assays above

Cc1ccc(C)c(NC(=O)C2CCCN2C(=O)NC2CCCCC2)c1 (stereo not drawn)
inactive: all assays above

C[C@@H]1CN([C@@H](C)CO)S(=O)(=O)c2ccc(C#Cc3ccccn3)cc2O[C@H]1CN(C)Cc1ccccc1
inactive: all assays above

COc1cc(C(=O)Oc2ccccc2N)cc(OC)c1OC
inactive: all assays above

C/C=C/c1ccc([C@H]2[C@@H](C#N)N(S(=O)(=O)c3cccc(F)c3)[C@H]2CO)cc1
inactive: all assays above

Cc1cc(C(=O)Nc2ccc3c(c2)C(=O)N(C)[C@H]2CC[C@@H](CC(=O)N[C@@H](C)c4ccccc4)O[C@H]2CO3)no1
inactive: all assays above

COc1ccc(NC(=O)N(C)C[C@H]2OCCCC[C@@H](C)Oc3ccc(N(C)C)cc3C(=O)N([C@H](C)CO)C[C@H]2C)cc1
inactive: all assays above

COc1cccc(S(=O)(=O)N2C[C@@H](O)COC[C@H]3O[C@H](CC(=O)Nc4ccccc4)CC[C@@H]32)c1
inactive: all assays above

C[C@@H]1CCCCO[C@H](CN(C)C(=O)c2ccccc2)[C@@H](C)CN([C@@H](C)CO)C(=O)c2cc(NC(=O)c3ccccc3)ccc2O1
inactive: all assays above
